Screening results as filed in PubChem BioAssay.
The list is not random: actives were taken first. Their share in the collection is about 5.7%.
hgDAF-12 ag: activates the H. glycines DAF-12 receptor ligand-binding domain; HEK293 GAL4-hgDAF12 UAS-luciferase reporter, agonist luminescence; normalized to butyrate control; 1.8% of 370,000 active; AID 687014; activation, % at 6.8 µM;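 active = activation above a cutoff set at the mean of all screened compounds plus 3 SD, cut at about 10% in these data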;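 note: 0% = DMSO wells and 100% = sodium butyrate wells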
DAX1 inh-1: NR0B1 (DAX1) inhibition | P51843 | HEK293 Gal4-DAX1 luciferase reporter, luminescence | inhibition, % at 6.75 µM | 0.99% of 340,000 active | AID 504766;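 active = inhibition above the mean over all tested compounds plus 3 SD, cut at about 4.2% in these data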;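 note: 0% = DAX1-transfected cells with DMSO and 100% = empty-vector control cells with DMSO; inhibition shows as a rise in luminescence from relieved DAX1 repression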
DAX1 inh-2: blocks DAX1 repression of SF-1 activated StAR promoter | 1.1% of 370,000 active | HEK293T StAR-luciferase reporter, SF-1/DAX-1 repression relief | inhibition, % at 6.8 µM;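 active = inhibition above the mean over all tested compounds plus 3 SD, cut at about 3.6% in these data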;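 note: 0% = DAX-1 cells with DMSO and 100% = cells lacking DAX-1 with DMSO; higher inhibition means more luminescence from relief of DAX-1 repression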
AHR activator: activators of human aryl hydrocarbon receptor | AHR-responsive luciferase reporter cells, luminescence | activation, % at 5 µM | 2.5% of 320,000 active; in the data active = activation above about 47%;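 note: 0% = vehicle wells and 100% = reference agonist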
ssDAF-12 act: activators of S. stercoralis DAF-12 nuclear receptor | HEK293 ssDAF-12/GRIP1 lit1-tk-luc reporter, luminescence; % of 3 µM dafachronic acid response | activation, % at 6.8 µM | 1% of 370,000 active | AID 652126;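 active = activation above the mean over all tested compounds plus 3 SD, cut at about 0.9% in these data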;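 note: 0% = DMSO-only wells and 100% = 3 µM delta7-dafachronic acid wells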
hcDAF12 agonist: H. contortus DAF-12 activation, primary screen | 1.4% of 370,000 active | HEK293 hcDAF-12 lit1-tk-luc reporter, luminescence; 0% DMSO, 100% Δ7-dafachronic acid | AID 652067 | activation, % at 6.8 µM;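 active = activation above the mean of all tested compounds plus 3 SD, cut at about 5.5% in these data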;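 note: 100% = response to 3 µM Δ7-dafachronic acid high control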
The depositor's hits bear a star; / = no result shown.

SMILES	hgDAF-12 ag	DAX1 inh-1	DAX1 inh-2	AHR activator	ssDAF-12 act	hcDAF12 agonist
O=C(c1cc[n+]([O-])cc1)N1CCc2c([nH]c3ccccc23)C1c1ccccc1Cl (configuration not stated)	1	/	0	14	0	3
CCOC(=O)C(=O)Nc1ccc(F)cc1	0	-1	0	-2	-1	-1
O=C(Nc1nc(-c2ccccn2)cs1)c1ccc2c(c1)OCCO2	11*	1	3.8*	16	0	1
FC(F)(F)c1cc(Cl)c2nnc(-c3ccccn3)n2c1	-2	-1	0	4	-1	-2
O=C(COC(=O)C1=COCCO1)Nc1cccc(Oc2ccccc2)c1	-1	1	0	-1	-1	0
O=C(CCS(=O)(=O)c1cc(Br)cc2c1N(C(=O)C1CC1)CC2)N1CCN(c2ccccn2)CC1	-2	2	0	2	-2	-2
CC(C)(C)NC(=O)c1cccnc1Sc1ccccc1	3	0	-1	-2	-1	0
CCc1nc(SCCO)c2oc3ccccc3c2n1	-1	1	-1	11	-1	-3
C[C@@H]1CN([C@H](C)CO)C(=O)c2cccc(NS(=O)(=O)c3ccccc3)c2O[C@H]1CN(C)C	0	-1	0	0	0	0
CCOc1ccc(C(=O)N[C@H](C(=O)NNC(=O)c2cccs2)C(C)C)cc1	-1	3	0	3	0	0
COc1ccccc1OCc1cc(C(=O)N(C)CCC2CCOCC2)no1	10	3	3.9*	/	1	5
CC(/C=N/NC(=O)c1cccc(F)c1)=C\c1ccccc1	12*	1	3	8	0	4
O=C1C2C3C=CC(C4CC34)C2C(=O)N1/N=C/c1c[nH]c2ccccc12 (configuration not stated)	10*	1	0	39	2.2*	6.0*
NCC(c1ccco1)c1c[nH]c2ccccc12 (configuration not stated)	-1	-1	0	/	0	6.1*
Cc1ccc(S(=O)(=O)Nc2nc(-c3ccc(F)cc3)cs2)cc1	1	0	0	2	-1	2
CCCc1nnc(NC(=O)OCC)s1	-4	-1	0	74*	-2	-1
O=C(Nc1ccc2ccccc2c1)c1cccc([N+](=O)[O-])c1	12*	-1	0	68*	0	4
O=C(Oc1ccccc1)c1ccccc1	2	0	-1	/	-1	2
CC1CCN(Cc2nc(-c3ccccc3)no2)CC1	13*	4	1	8	-1	5
COc1ccc(C(=O)Nc2ccc(-c3cn4ccsc4n3)cc2)cc1S(=O)(=O)N1CCOCC1	-5	-1	-2	-5	-2	-3
O=S(=O)(NCCc1csc(-c2cccnc2)n1)c1cccs1	-2	0	0	69*	-1	-1
O=C1c2ccccc2-c2nnc(-c3ccc(O)cc3)cc21	11*	-1	3	0	0	5.9*
CCCCN1C(=O)C(=O)N(CC(=O)Nc2sc(C)c(C)c2C(=O)OC)C1=O	0	0	0	5	-1	1
CCOc1cccc(-c2c(C(=O)N/N=C(\C)c3cccnc3)nnn2-c2nonc2N)c1	-1	0	1	60*	0	0
COc1cccc(C2=CC(c3cccc(OC)c3OC)n3nnnc3N2)c1 (configuration not stated)	1	-1	-2	10	-1	-1
SMILES	hgDAF-12 ag	DAX1 inh-1	DAX1 inh-2	AHR activator	ssDAF-12 act	hcDAF12 agonist
Fc1ccc2cc(-c3ccsc3)ncc2c1	9	2	1	51*	0	4
Nc1ccc(-n2nc(C(F)(F)F)cc2C(F)(F)F)cc1	1	1	0	-2	-1	0
Cc1cc(F)ccc1S(=O)(=O)N1CCCOC1CNC(=O)C(=O)NCc1ccc2c(c1)OCO2 (configuration not stated)	1	2	-1	4	-1	0
O=C(COC(=O)c1ccc(S(=O)(=O)N2CCOCC2)cc1)NCc1cccs1	-1	0	0	0	-1	-1
CCOc1cc(CNCC(O)c2ccccc2)cc(Cl)c1OC (configuration not stated)	1	-1	0	-8	-2	0
N#CCn1c(CCl)nc2ccccc2c1=O	-3	3	0	11	-1	0
COCc1cc(C)nc2sc(C(=O)Nc3cccc(OC)c3)c(N)c12	10*	4.9*	1	12	0	6
N[C@H](C(=O)N[C@@H](Cc1ccccc1)C(=O)N1CCC2CCN(S(=O)(=O)c3ccccc3)CC21)c1ccccc1 (some centres not stated)	17*	/	3	/	0	1
CC(C)c1ccc(CNc2ccc3c(c2)ncn3C)cc1	2	1	0	63*	-1	-1
CCOC(=O)c1nn(-c2ccc([N+](=O)[O-])cc2)cc1O	2	2	2	2	-1	0
Cc1ccc2c(c1)/C(=C/c1ccccc1C)C(=O)N2	2	1	-1	57*	-1	-1
OC(COc1ccc2ccccc2c1Br)Cn1ccnc1 (configuration not stated)	-1	-2	0	70*	-2	-1
Cc1cc2ncn(/N=C/c3ccc4c(c3)OCO4)c2cc1C	-1	1	0	55*	-2	0
Cc1cc(C)nc(NC(C)(C)C(=O)O)n1	1	0	0	1	-2	-2
COc1ccccc1C1CCN(Cc2cccc3ccccc23)CC1	-3	0	0	0	-1	0
O=C(Nc1nc2ccccc2[nH]1)C12CC3CC(CC(C3)C1)C2	9	1	1	22	0	5.8*
O=C(NC1=NCCS1)c1cc(-c2ccc(F)cc2)nc2ccccc12	2	0	0	30	-1	-2
CCOc1ccc(CCNC(=O)Cc2ccc(NC(=O)C3=C(C)OCCS3)cc2)cc1	3	0	0	0	-1	0
